For 60 compounds, Potency results are on record in PubChem BioAssay AID1345083 (National Center for Advancing Translational Sciences (NCATS), 2018).

Hit rate of the full screen: of about 94,000 compounds, about 6,200 (6.6%) were called active. Where a call stands in place of a potency, no number is given. Roughly 31% stayed inconclusive and do not appear here. Calls follow the shape of the dose curve; as a rule, active = well fitted inhibition curve with a large enough effect; inconclusive = small, poorly fitted or top-dose-only effect; inactive = flat fitted curve, though single readings scatter. The full list was thinned out, with actives kept by preference.
Potency is read from the fitted curve at half-maximal effect.

The nature of the experiment: Cytotoxic Profiling in HEK 293 Cell Line of Diverse Libraries Using Quantitative High-Throughput Screening. Also: nearly all actives have a fitted effect of over 60% in size. The following applies: HEK 293 viability, ATP luminescence (CellTiter-Glo), 48-72 h; series mostly up to 115 µM. In short, it runs like this:
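Cells seeded first (HEK 293, 250 cells/well), then compound added by pintool. Incubation ran 48 or 72 hr at 37 degree Celsius. CellTiter-Glo was added and luminescence imaged after 10 min at room temperature.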
Background: In ATP-based viability assays light output follows the ATP content of the culture.
On to `CCN(Cc1ccccc1)C(=O)CC1CCCN(c2cnn(CCOC)c(=O)c2)C1` (stereo not given), for which the Potency entry was “inactive”.
`Cc1nc(CCNS(=O)(=O)Cc2cccc(Cl)c2)no1`: the Potency entry is “inactive”.
For `CCCN1C(=O)C(CC(=O)NC2CCCC2)Sc2ncccc21` (stereo not given) the value was “inactive”.
For `COc1ccc(CN2CCC3(CC2)CC(=O)c2ccc(Cl)cc2O3)cc1`, the Potency is 39.8 µM (active).
Take `COc1ccccc1C(=O)NCC1Cn2cccc2C(=O)N1Cc1cccnc1` (stereo not given): the Potency result is “inactive”.
Consider `Cc1cc(C(=O)N2CCCC(Cc3noc(-c4cccnc4)n3)C2)nn1C` (stereo not given), for which the Potency entry is “inactive”.
Turning to `COC1CCC(C(=O)N2CCC3(CC2)OC(=O)N(Cc2ccccc2)C3(C)c2ccccc2)CC1` (stereo not given), the Potency result was “inactive”.
As to `CC(=O)N[C@@H]1[C@@H](NC(=O)Cc2cccs2)[C@H]2CCO[C@H]21`, the Potency result was “inactive”.
`COc1ccc(C(=O)N2CCc3nc(C4CC4)nc(-c4ccc(Cl)cc4)c3C2)cc1`: the Potency entry is “inactive”.
As for `COCC(=O)N[C@H]1CC(C)(C)[C@@H]2C[C@@](C)(O)CC[C@]12CCC(=O)N1CCN(c2ccccc2OC)CC1`, the entry is “inactive”.
For `CCC(C(=O)Nc1ccc2c(c1)CN(Cc1cc(F)cc(F)c1)C(=O)CO2)c1ccccc1` (stereo not given), the Potency is 44.7 µM (active).
For `O=C1CCCCC(CNC(=O)c2cccc(F)c2)N1` (stereo not given), the Potency result was “inactive”.
As for `O=C(N[C@@H]1CN(c2ncccn2)C[C@H]1CO)c1ccco1`, the entry is “inactive”.
With `Cc1ccc(C(=O)N2CCCC(C(=O)NCc3ccccc3)CCNC(=O)CC2)s1` (stereo not given), the Potency result was “inactive”.
As for `CN1C[C@@H](NC(=O)COc2ccccc2)C[C@H]1c1nc(-c2ccc3c(c2)OCO3)no1`, the figure is 100 µM (active); as for `COc1ccc(CNC(=O)c2ccc3c(c2)N(C)C2CCCCN2C3=O)c(OC)c1` (stereo not given), “inactive”.
In the case of `O=C(NC1CCN(C(=O)N2CC3CC(C2)[C@H]2CCCC(=O)N2C3)CC1)c1ccsc1` (stereo not given in full), the Potency entry is “inactive”.
Regarding `COCCc1noc(CC2CCOC3(CCN(C(=O)Nc4ccc5c(c4)OCCO5)CC3)C2)n1` (stereo not given), the Potency result is “inactive”.
On to `COc1ccc(CNC(=O)NCC(=O)N2CCCCCCNC(=O)CC2c2ccccc2)cc1` (stereo not given), for which the Potency result was “inactive”.
As to `Cc1nc(C)c(C(=O)N2CCC(Oc3ccccc3-c3nc(-c4ccccc4)no3)C2)s1` (stereo not given), the Potency was 28.2 µM (active).
`COc1ccccc1N1CCN(C(=O)C2CCCN(C(=O)c3ccccc3)CCC(=O)NCC2)CC1` (stereo not given): the Potency result was “inactive”.
For the compound `COCC1(CNS(=O)(=O)c2ccc(F)cc2)C[C@@H](O)[C@@H](O)C1` (stereo not given in full), the Potency entry was “inactive”.
`COc1ccc(C(=O)N2CCCC2C(=O)N2CCCC2c2nc3ccncc3[nH]2)cc1` (stereo not given): the Potency result is “inactive”.
On to `O=C(NC1CCCCC1)[C@@H]1C[C@@H](O)CN1C1CCN(C(=O)c2ccncc2)CC1`, for which the Potency entry is “inactive”.
As to `CC(=O)N1CCc2ccc(C(=O)N3CCCCCC3)cc21`, the Potency result is “inactive”.
On to `CN1CCN(C(=O)c2ccc3nnc(C(C)(C)C)n3c2)CC1`, for which the Potency entry is “inactive”.
With `COc1ccc(F)cc1-c1ccc(CN2CCCCC2C(=O)NCc2ccccn2)cc1` (stereo not given), the Potency was 25.1 µM (active).
`CCC(CC)N1CCN(C(=O)c2ccc3c(c2)N(S(C)(=O)=O)CC3)CC1`: the Potency entry is “inactive”.
For `COc1ccccc1CC(=O)NCc1nnc2c(-c3nc(C(C)C)no3)cccn12` the value was “inactive”; for `COc1ccc(-c2nc(C(C)C)nc3c2CCN([S+](=O)([O-])c2cccc(C(F)(F)F)c2)CC3)cc1`, 39.8 µM (active); for `c1cnc2nc(C3CCCCN3)[nH]c2c1` (stereo not given), “inactive”.
In the case of `COc1ccccc1-n1c(=O)c(C(=O)N2CCN([S+](=O)([O-])c3cccs3)CC2)nc2cccnc21`, the Potency entry was “inactive”.
For the compound `CC(C)CC(=O)N1CCN(c2nnc3ccccn23)CC1`, the Potency result is “inactive”.
For the compound `CCOc1ccccc1NC(=O)CC[C@H]1NC(=O)c2ccccc2NC1=O`, the Potency result is “inactive”.
As for `c1ccc2sc(C3CCCN(Cc4cc5n(n4)CCNC5)C3)nc2c1` (stereo not given), the entry is “inactive”; as for `O=C(NCC1CCCO1)c1noc(-c2ccccc2F)n1` (stereo not given), “inactive”.
As for `Cc1cc(C[C@@H]2COC[C@@H]2NC(=O)CCCc2nc(-c3ccco3)no2)on1`, the entry is “inactive”.
Consider `O=C(N1CCN(c2cc(-c3ccc(Cl)cc3)[nH]n2)CC1)C1(c2ccccc2)CC1`, for which the Potency was 44.7 µM (active).
Take `COc1ccc(S(=O)(=O)N2[C@@H]3CC[C@H]2CC(NC(=O)c2ccncc2)C3)cc1` (stereo not given in full): the Potency result was “inactive”.
On to `CC(C)OCCCNC(=O)c1cc(-c2ccc(C(F)(F)F)cc2)nc2c1cnn2C`, for which the Potency is 44.7 µM (active).
With `Cc1noc(C)c1-c1cc(-c2cncnc2)cn2cncc12`, the Potency entry is “inactive”.
As for `CN1CCCCCC1C(=O)NCc1cccnc1Oc1ccccc1F` (stereo not given), the entry is “inactive”; as for `CCC(C)NC(=O)C1(c2ccc(NS(C)(=O)=O)cc2)CCCCC1` (stereo not given), “inactive”.
`COc1ccccc1CN1C(=O)COC[C@@H]1[C@H](O)c1ccc(NC(=O)c2ccc(C#N)cc2)cc1`: the Potency was 39.8 µM (active).
Regarding `CN(C)C(=O)c1n[nH]c2c1CN(C(=O)c1ccccc1Br)CC2`, the Potency result was “inactive”.
Regarding `O=C(NCCc1ccccc1)N1CCCCCC1CN1CCOCC1` (stereo not given), the Potency result was “inactive”.
For `Cc1cc(C)n(-c2ccc(NC(=O)CC[C@H]3NC(=O)c4ccccc4NC3=O)cc2)n1` the value was “inactive”.
`CCN1CCN(C(=O)c2ccc3nnc(Cc4ccc(Cl)cc4)n3c2)CC1`: the Potency result was “inactive”.
Regarding `COc1ccccc1Nc1ccnc(N2CCC(NC(=O)NC(C)C)CC2)n1`, the Potency entry is “inactive”.
For `COCCOc1ncccc1-c1noc([C@@H]2CCCN2CC(C)(C)C)n1` the value was 63.1 µM (active).
As to `NC(=O)[C@H](Cc1cccs1)NC(=O)[C@@H]1C[C@@H](NC(=O)c2cnccn2)CCN1C(=O)COCC(=O)O`, the Potency result was “inactive”.
As to `c1coc(-c2ccnc3nc(C4CC4)nn23)c1`, the Potency result was “inactive”.
For `O=C(O)CCNC(=O)Cn1nc2c(cc1=O)CCCCC2`, the Potency entry is “inactive”.
On to `O=C(c1ccc2c(c1)OCO2)N1CCN(c2ccc(Cl)nn2)C(=O)C1`, for which the Potency entry is “inactive”.
Regarding `O=c1n(CCN2CCN([S+](=O)([O-])c3cccs3)CC2)nc2n1CCCC2`, the Potency result was “inactive”.
In the case of `COc1cccc(CC(=O)NCCC2CCN(C(=O)Nc3ccc(C)cc3)CC2)c1`, the Potency result is “inactive”.
With `O=C1N[C@H](CC(=O)N2CCN(Cc3ccccc3)CC2)C(=O)Nc2ccccc21`, the Potency result is “inactive”.
As to `CCCCN1C(=O)C(CC(=O)N2CCCCC2)Sc2ncccc21` (stereo not given), the Potency entry was “inactive”.
In the case of `COc1cccc(-c2cc(C(=O)Nc3cccc(F)c3)c3cnn(C)c3n2)c1`, the Potency was 44.7 µM (active).
As to `COCCC1(CO)CCCN(C(=O)Cn2cc(C)c(=O)[nH]c2=O)C1` (stereo not given), the Potency result is “inactive”.
